Hit rate of the full screen: of about 310,000 compounds, about 14,000 (4.5%) showed an effect of 50% or more. The effect is printed as a negative number. This is one part of a sample in which strong results are shown more often than they occur.
molecular target: human ether-à-go-go-related gene (hERG) potassium channel (human, UniProt Q12809); test: primary screen, population patch clamp on CHO cells stably expressing hERG; higher = less effect of the substance
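Further: peak tail current of the secondary pulse compared with the same well before compound.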

human ether-à-go-go-related gene (hERG) potassium channel, sequence (Q12809 whole entry, looked up): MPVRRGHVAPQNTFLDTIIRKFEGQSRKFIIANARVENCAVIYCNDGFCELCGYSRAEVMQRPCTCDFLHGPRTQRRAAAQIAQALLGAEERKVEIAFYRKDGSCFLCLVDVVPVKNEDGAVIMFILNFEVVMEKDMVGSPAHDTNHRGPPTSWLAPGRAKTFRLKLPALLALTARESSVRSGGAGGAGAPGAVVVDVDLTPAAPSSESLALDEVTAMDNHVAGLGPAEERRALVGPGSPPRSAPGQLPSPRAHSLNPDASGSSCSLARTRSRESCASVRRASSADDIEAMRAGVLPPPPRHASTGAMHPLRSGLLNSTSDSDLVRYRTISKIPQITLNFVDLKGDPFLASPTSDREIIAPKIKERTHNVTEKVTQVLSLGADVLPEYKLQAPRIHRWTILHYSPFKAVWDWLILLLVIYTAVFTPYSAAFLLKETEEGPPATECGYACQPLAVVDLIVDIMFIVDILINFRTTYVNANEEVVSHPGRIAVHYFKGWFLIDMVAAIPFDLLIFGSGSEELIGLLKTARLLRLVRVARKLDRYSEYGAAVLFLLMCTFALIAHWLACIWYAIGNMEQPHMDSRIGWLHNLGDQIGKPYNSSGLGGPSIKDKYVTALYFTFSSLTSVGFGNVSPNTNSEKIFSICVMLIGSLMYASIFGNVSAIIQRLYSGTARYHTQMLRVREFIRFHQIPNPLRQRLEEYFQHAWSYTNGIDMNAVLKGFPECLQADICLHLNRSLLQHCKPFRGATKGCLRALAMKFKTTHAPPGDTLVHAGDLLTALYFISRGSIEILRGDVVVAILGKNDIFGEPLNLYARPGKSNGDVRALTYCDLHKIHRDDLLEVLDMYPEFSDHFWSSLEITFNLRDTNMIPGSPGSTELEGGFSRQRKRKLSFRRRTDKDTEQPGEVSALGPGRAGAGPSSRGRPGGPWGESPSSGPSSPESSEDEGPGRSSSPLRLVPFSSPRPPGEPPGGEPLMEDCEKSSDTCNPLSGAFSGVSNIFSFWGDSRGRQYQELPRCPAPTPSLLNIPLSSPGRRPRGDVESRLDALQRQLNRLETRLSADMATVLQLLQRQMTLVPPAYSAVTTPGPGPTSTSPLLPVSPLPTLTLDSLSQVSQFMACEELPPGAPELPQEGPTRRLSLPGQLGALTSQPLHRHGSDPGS

Row | SMILES | hERG current change (%, negative = inhibition) at 10uM [%]
1 | Cn1ncc(Cl)c1C(=O)NCc1ccc(Cl)cc1 | -13.3
2 | O=C(N/N=C/c1ccccc1O)C1CCCC1 | 8.05
3 | COc1ccc(OCC(=O)Nc2ccccc2N2CCN(C)CC2)cc1 | -38.6
4 | O=C(Cc1cccs1)N/N=C/C=C\c1ccccc1[N+](=O)[O-] | 13.3
5 | O=C(c1cc(-c2ccc(Cl)cc2)nc2ccccc12)N1CCOCC1 | -68.8
6 | Cc1ccc(C)c(Cn2nnc3c(=O)[nH]c(C(=O)Nc4ccc(F)cc4)nc32)c1 | 28.5
7 | COc1ccc(N2CCN(C(=O)c3nc4nc(C)cc(C)n4n3)CC2)cc1 | 9.69
8 | COc1cc(C(=O)NC2CCN(Cc3nnnn3Cc3ccc(F)cc3)CC2)cc(OC)c1OC | -0.888
9 | CCOc1cccc(NC(=O)CSc2nc(C)c3c(c2C#N)CCCC3)c1 | 0.331
10 | Cc1cccc(NC(=S)NC2CC3CCC(C2)N3Cc2ccco2)c1 (stereo not drawn) | -43.5
11 | Cc1ccc(NC(=O)C(=O)NCCN2CCN(C(=S)Nc3ccccc3)CC2)cc1 | -19.1
12 | Cc1nc(SCC(=O)c2ccc(F)cc2)c([N+](=O)[O-])[nH]1 | 27.3
13 | COc1ccccc1N1CCN(C(=O)CN(c2ccc(C)c(C)c2)S(C)(=O)=O)CC1 | -6.02
14 | Cc1nn(C)c(Oc2ccccc2)c1CCNC(=O)CCl | 35.6
15 | O=C(NCC(=O)N(c1ccc(Cl)cc1)C(C(=O)NC1CCCC1)c1ccncc1)c1ccco1 (stereo not drawn) | -5.29
16 | COc1ccc(OCC(=O)Nc2ccc3c(c2)n(C)c(=O)n3C)cc1 | -3.51
17 | CN(CC(=O)Nc1ccc(OC(F)(F)F)cc1)C(=O)C1CCC1 | -1.21
18 | O=C(NC(=S)Nc1ccccc1)c1cc([N+](=O)[O-])ccc1N1CCOCC1 | 6.13
19 | O=C(c1cccn2c(=O)c3ccccc3nc12)N1CCN(Cc2ccc3c(c2)OCO3)CC1 | -67.7

Row | SMILES | hERG current change (%, negative = inhibition) at 10uM [%]
20 | O=C(NCc1ccco1)c1cc(-c2ccccc2)nn1CC1CC(c2cccnc2)=NO1 (stereo not drawn) | -63.9
21 | COC(=O)CCCCC1SCC(NC(=O)OC)C1NC(=O)OC (stereo not drawn) | 2.09
22 | COc1cnc(-c2ccccn2)nc1Oc1ccc(Cl)cc1 | -0.157
23 | COc1ccc(CCC(=O)Nc2nc3ccccc3[nH]2)cc1 | 14.3
24 | O=C(O)C1C2CCC(C2)C1C(=O)NCc1ccco1 (stereo not drawn) | -8.3
25 | CN(C)S(=O)(=O)n1cc(/C=C(\NC(=O)c2ccccc2)C(=O)NCCCn2ccnc2)c2ccccc21 | 8.31
26 | Cc1cccc(NC(=O)Cn2cnc3c(oc4ccccc43)c2=O)c1 | 12.5
27 | O=C(/C=C/c1ccc([N+](=O)[O-])cc1)NCCc1ccc(F)cc1 | -60.3
28 | Cn1c(SCC(=O)Nc2ccc3c(c2)OCCO3)nnc1-c1ccco1 | 8.89
29 | Cc1ccc(NC2=NCC(=O)N2C2CCCC2)cc1.Cl | 14.7
30 | CCc1nc(NCc2ccccc2)c(C#N)c2c1CCCC2 | 23.3
31 | O=C(Cc1cccs1)N/N=C/C=C/c1ccccc1[N+](=O)[O-] | -0.125
32 | O=C(CSc1nccc(=O)[nH]1)N1CCOCC1 | 3.03
33 | O=C(NCCNC1CCC(c2ccccc2)CC1)c1cccs1 (stereo not drawn) | -35.2
34 | CN1CCN(CCCN2c3ccccc3Sc3ccc(S(=O)(=O)N(C)C)cc32)CC1.CS(=O)(=O)O | -57.4
35 | CCN(CC)CCNc1nc2c(c(=O)n(C)c(=O)n2C)n1C/C=C(/C)Cl | -58.9
36 | COc1ccc(CN2CCOCCOCCOCC2)cc1 | -58.3
37 | Cn1c(CCN2CCOCC2)nc2cc(NS(=O)(=O)c3ccccc3)ccc21 | -1.84
38 | Cc1nccn1CC(O)COc1ccc([N+](=O)[O-])cc1 (stereo not drawn) | -66.2

Row | SMILES | hERG current change (%, negative = inhibition) at 10uM [%]
39 | O=C(CCCn1c(=S)[nH]c2ccccc2c1=O)N1CCCCC1 | -10.4
40 | CCOc1ccc(NC(=O)CN2C(=O)COc3ccc(Cl)cc32)cc1 | 0.412
41 | C/C(=C\C(=O)c1sccc1Cl)N(C)C | 0.12
42 | Cc1noc(C)c1COc1cccc(C(=O)Nc2ccccc2)c1 | -7.11
43 | COC(=O)CN1C(=S)N(C)C(=O)/C1=C/c1cccs1 | 5.21
44 | COc1ccc(NC(=O)CCS(=O)(=O)c2cc3c(cc2Cl)NC(=O)CO3)cc1OC | 9.57
45 | CCOC(=O)c1c[nH]c2c(C)ccc(Cl)c2c1=O | 20.9
46 | CC(C)N1CCC(N2CCN(CCCn3cccn3)CC2CCO)CC1 (stereo not drawn) | -28
47 | O=C(CSc1nc2ccccc2c(=O)n1Cc1ccc(Cl)cc1)NCc1cccs1 | -52.5
48 | Cn1c(-c2ccsc2)c(-c2cccs2)c2cc(-c3ccc4cc[nH]c4c3)ccc21 | 12.1
49 | COc1ccc(NC(=O)CSC2CC(=O)N(c3ccc4c(c3)OCCO4)C2=O)cc1 (stereo not drawn) | 4.54
50 | Cc1ccc(C(=O)c2coc3ccc(OCC(=O)O)cc23)cc1 | 2.16
51 | COc1ccc(C2SCC(=O)N2c2c(C)n(C)n(-c3ccccc3)c2=O)cc1OC (stereo not drawn) | 13.6
52 | Cc1cc(C)cc(N2C(=O)CC(N(C(=O)c3ccco3)c3cc(C)cc(C)c3)C2=O)c1 (stereo not drawn) | 12.8
53 | CN1CCN(CCCNC(=O)c2ccc(CS(=O)(=O)c3ccc(Br)cc3)o2)CC1 | -10.3
54 | COC(=O)c1ccc(C2/C(=C(\O)c3ccc4c(c3)OCCO4)C(=O)C(=O)N2CCCN(C)C)cc1 (stereo not drawn) | -55.9
55 | CCCCNC(=O)CCc1nc2cccnc2n1Cc1ccc(OC)cc1 | -18.1
56 | CCOC(=O)C1(Cc2cccc(F)c2)CCN(C(=O)C2CCOCC2)CC1 | -15
57 | O=C(N/C(=C\c1cccs1)C(=O)N1CCOCC1)c1cccs1 | -9.07

— article PMC4336329 (PLoS ONE, 2015)
